This is a sample that favours compounds with a hit; in the whole collection about 1.9% have one here.
NR1D1 modulator = modulators of Rev-erb alpha DNA binding, primary screen, biochemical, FITC-DNA, fluorescence polarization, uHTS; Nuclear receptor subfamily 1 group D member 1 (Homo sapiens), P20393; Rev-erbα–FITC-DNA binding, 90 min; activity, % at 10 µM; 0.79% of 370,000 active;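 active means activity above about 14%, limit read from the data; passing the limit was not always enough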
aDG glyco up = activators of alpha-DG glycosylation, primary screen, uHTS, Pro5-aDG cells, AlphaScreen; 0.22% of 360,000 active; alpha-DG glycosylation AlphaScreen (IIH6); 0% Pro5, 100% B10-LARGE cell signal; activation, % at 10 µM;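 active means activation of at least 8% versus controls, or a plate z-score of at least 8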;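 further: Pro5 are CHO cells carrying HIG-tagged alpha-DG that lacks glycosylation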
PG9 binder = binders of HIV-1 gp120 antibody PG9, primary screen, biochemical, TR-FRET | HIV-1 gp120 / PG9 antibody interaction | TR-FRET gp120-PG9 antibody binding | inhibition, % at 6.7 µM | 0.43% of 360,000 active; in the data active means inhibition above about 8.5%
NCF1 inh = p47phox/p22phox peptide binding inhibitors, primary screen, biochemical, uHTS, NADPH oxidase regulatory subunit | Neutrophil cytosol factor 1 (Homo sapiens), P14598 | fluorescence polarization, 2 h | inhibition, % at 24.7 µM | 0.53% of 220,000 active | AID 1274, 2008;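 active means inhibition above about 30%, limit read from the data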
Target sequence (P14598 whole entry, looked up): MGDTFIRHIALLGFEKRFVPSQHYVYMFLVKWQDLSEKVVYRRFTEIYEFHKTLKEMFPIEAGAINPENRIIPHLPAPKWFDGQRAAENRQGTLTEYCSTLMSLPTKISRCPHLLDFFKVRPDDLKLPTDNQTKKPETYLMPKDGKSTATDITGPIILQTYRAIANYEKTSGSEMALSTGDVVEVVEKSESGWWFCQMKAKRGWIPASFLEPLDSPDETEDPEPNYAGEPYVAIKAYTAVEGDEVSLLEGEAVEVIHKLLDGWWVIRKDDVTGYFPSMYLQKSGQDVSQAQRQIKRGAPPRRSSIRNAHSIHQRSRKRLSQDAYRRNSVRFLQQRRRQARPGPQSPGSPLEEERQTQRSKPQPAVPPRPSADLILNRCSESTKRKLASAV
ZTA counter = counter-screen for EBNA-1 inhibitors: inhibitors of Epstein-Barr virus ZTA. inhibition, % at 11 µM. ZTA-DNA binding, fluorescence polarization. P03206. 0.15% of 320,000 active; in the data active means inhibition above about 33%
Target sequence (P03206 whole entry, looked up): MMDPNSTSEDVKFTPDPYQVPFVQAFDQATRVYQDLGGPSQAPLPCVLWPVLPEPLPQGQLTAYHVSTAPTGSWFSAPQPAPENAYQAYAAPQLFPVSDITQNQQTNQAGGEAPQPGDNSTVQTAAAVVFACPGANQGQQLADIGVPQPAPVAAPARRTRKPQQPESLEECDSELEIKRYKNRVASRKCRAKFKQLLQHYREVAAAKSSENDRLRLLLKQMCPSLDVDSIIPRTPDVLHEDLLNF
EBNA-1 inhibitor = EBNA-1 DNA-binding inhibitors, primary screen, biochemical, fluorescence polarization | inhibition, % at 14.8 µM | 0.34% of 300,000 active; in the data active means inhibition above about 28%
Rev-erbA confirm = modulators of Rev-erb alpha DNA binding, confirmation, biochemical, FITC-DNA, fluorescence polarization, single point; shares compounds with NR1D1 modulator; 90 min; activation, % at 25 µM; 61% of 3,000 active; AID 1259319, 2017;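 active means activation at or above a set limit, or at least 3 SD above the negative control mean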
RORg counter = modulation of RORgamma DNA binding, dose response, counter-screen for Rev-erb alpha modulator project, biochemical, fluorescence polarization, FITC-DNA; shares compounds with NR1D1 modulator; purified RORgamma protein-FITC-DNA binding; IC50, µM; 8% of 910 active; AID 1259320, 2017;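 active means Compounds whose fitted half-maximal concentration for disrupting protein-DNA binding is below 10 micromolar; the record names Rev-erb in its text, so the target is in doubt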
Large screens that a line does not name were inactive (follow-up assays come after a bar, where shown).

N#CCC[C@H]1CC[C@]2(CCCN(S(=O)(=O)c3ccccc3)C2)O1	none (no result: aDG glyco up, PG9 binder, NCF1 inh, ZTA counter, EBNA-1 inhibitor)
Cn1cc(C(=O)NC2CCCCCC2)c(=O)c2cc(S(=O)(=O)N3CCCC3)ccc21	NR1D1 modulator 32 | Rev-erbA confirm 18
COc1ccc(-c2noc(-c3ccc4c(c3)OCO4)n2)cc1	NR1D1 modulator 35 | Rev-erbA confirm inactive
Cc1ccc(/C=N/c2sc(Cc3ccccc3)c(C)c2C(N)=O)o1	NR1D1 modulator 29 | Rev-erbA confirm inactive
O=C(NN1C(=O)/C(=C\c2ccc(O)c([N+](=O)[O-])c2)SC1=S)c1ccccc1Cl	NR1D1 modulator 28 | Rev-erbA confirm inactive
O=C(Nc1ccccc1C(F)(F)F)OCCN1C(=O)CCC12CCC(c1ccccc1)CC2 (stereo not given)	NR1D1 modulator 26 (no result: aDG glyco up, PG9 binder, NCF1 inh, ZTA counter, EBNA-1 inhibitor) | Rev-erbA confirm 28 | RORg counter inactive
Cc1nc(N2CCC(C)CC2)c2c(C)c(C(=O)Nc3ccc(C)c(F)c3)sc2n1	NR1D1 modulator 46 | Rev-erbA confirm 32 | RORg counter inactive
O=C(CSc1nnc2c(n1)[nH]c1ccc(S(=O)(=O)N3CCOCC3)cc12)Nc1ccc(F)c(F)c1	NR1D1 modulator 45 | Rev-erbA confirm inactive
Cc1cc(NS(=O)(=O)c2ccc(NC(=O)Cc3ccc(Cl)c(Cl)c3)cc2)on1	none (no result: aDG glyco up, PG9 binder, NCF1 inh, ZTA counter, EBNA-1 inhibitor)
COC(=O)c1c(C)[nH]c(C(=O)/C=C/c2ccc(C)cc2)c1C	NR1D1 modulator 26 | Rev-erbA confirm inactive
O=C(Nc1ccc(O)cc1)c1ccccc1OCc1ccccc1	none (no result: NCF1 inh, ZTA counter, EBNA-1 inhibitor)
CN1Cc2nnn(Cc3ccccc3)c2-c2cc(N3CCCC3)ccc2S1(=O)=O	none (no result: aDG glyco up, PG9 binder, NCF1 inh, ZTA counter, EBNA-1 inhibitor)
CC(=O)Nc1cccc(NC(=O)c2cc(-c3cccnc3)nc3ccc(Br)cc23)c1	none
CCOCCOC(=O)c1[nH]c2c(c1C)C(=O)CC(c1cccs1)C2 (stereo not given)	none
Cc1cc(C)c2nc(SCC(=O)NCC3CCCO3)c(C#N)cc2c1 (stereo not given)	NR1D1 modulator 60 | Rev-erbA confirm 42 | RORg counter inactive
O=C(c1cscn1)N1CCC(Oc2cccnc2)CC1	none (no result: aDG glyco up, PG9 binder, NCF1 inh, ZTA counter, EBNA-1 inhibitor)
O=C(Nc1ccc(F)cc1)C(c1ccccc1)N1CCN(CC(=O)N2CCCC2)CC1 (stereo not given)	none (no result: NCF1 inh, EBNA-1 inhibitor)
CCSc1nnc(-c2ccc(Cl)cc2)c2ccccc12	NR1D1 modulator 239 | Rev-erbA confirm 289 | RORg counter inactive
Cc1nc(N2CCN(c3ccccn3)CC2)c2c(C)c(C(=O)N3CCN(c4ccc(F)cc4)CC3)sc2n1	NR1D1 modulator 20 (no result: NCF1 inh) | Rev-erbA confirm inactive
CCN1/C(=C/c2ccc3cc(C)cc(C)c3[n+]2CC)Sc2cc(C)ccc21	NR1D1 modulator 31 (no result: ZTA counter, EBNA-1 inhibitor) | Rev-erbA confirm 37 | RORg counter inactive
CCOC(=O)C1CCCN(C2=NC(=O)/C(=C/c3ccc(N(C)C)cc3)S2)C1 (stereo not given)	NR1D1 modulator 27 (no result: NCF1 inh) | Rev-erbA confirm inactive
Cc1nc2ccc(S(=O)(=O)NCC(=O)N(C)Cc3ccccc3Cl)cc2s1	none (no result: aDG glyco up, PG9 binder, NCF1 inh, ZTA counter, EBNA-1 inhibitor)
O=C(CNC(=O)c1cc(=O)[nH]c2ccc(S(=O)(=O)N3CCOCC3)cc12)Nc1ccc(F)c(F)c1	none (no result: NCF1 inh, ZTA counter, EBNA-1 inhibitor)
COc1ccc(CN2C[C@]3(C=C(C)Cn4c(=O)n(-c5ccccc5)c(=O)n43)N=C2NC(=O)c2ccccc2)c(OC)c1	none (no result: aDG glyco up, PG9 binder, NCF1 inh, ZTA counter, EBNA-1 inhibitor)
Brc1cc2c(cc1-c1nc3ccccc3s1)OCO2	NR1D1 modulator 28 (no result: NCF1 inh) | Rev-erbA confirm inactive
COc1ccccc1/C=N/NC(=O)c1ccc(Br)cc1	none
COc1ccc(-c2cc(C(F)(F)F)n3ncc(C(=O)NCC4CCCO4)c3n2)cc1 (stereo not given)	NR1D1 modulator 47 (no result: ZTA counter, EBNA-1 inhibitor) | Rev-erbA confirm 22
Cc1cc(C)c2nc(SCC(=O)N3CCCCC3)c(C#N)cc2c1	NR1D1 modulator 27 (no result: ZTA counter, EBNA-1 inhibitor) | Rev-erbA confirm 23
C=CCN1C=CC(=CC=C(C#N)C#N)C=C1	NR1D1 modulator 32 | Rev-erbA confirm 22
CC(=O)c1cc(-c2csc(C=O)c2)c(=O)n2c1CCC2	none (no result: aDG glyco up, PG9 binder, NCF1 inh, ZTA counter, EBNA-1 inhibitor)
Cc1nc(N2CCN(c3ccccn3)CC2)c2c(C)c(C(=O)Nc3c(F)cc(F)cc3Br)sc2n1	NR1D1 modulator 46 (no result: NCF1 inh) | Rev-erbA confirm inactive
C=CCCCCCCCCC(=O)N1CCN(c2cc3c(cc2F)c(=O)c(C(=O)O)cn3CC)CC1	none (no result: NCF1 inh)
C[C@H](O)[C@@H]1CN2CCc3ccc(N4CCOCC4)cc3[C@@H]2C[C@@H]1N(C)C(=S)NCCc1ccccc1	none (no result: aDG glyco up, PG9 binder, NCF1 inh, ZTA counter, EBNA-1 inhibitor)
O=C(Nc1nc(-c2cccs2)c(-c2cccs2)s1)C1CCCC1	NR1D1 modulator 80 (no result: ZTA counter, EBNA-1 inhibitor) | Rev-erbA confirm 114 | RORg counter inactive
COc1ccc2c(c1)c1ncnc(N3CCN(Cc4ccc5c(c4)OCO5)CC3)c1n2C	none (no result: NR1D1 modulator, aDG glyco up, PG9 binder, ZTA counter, EBNA-1 inhibitor)
COc1ccc(C2=NN(C(=O)COc3ncnc4ccccc34)C(c3ccco3)C2)cc1 (stereo not given)	NR1D1 modulator 31 | Rev-erbA confirm inactive
O=C(Nc1cccc(Br)c1)c1cc(S(=O)(=O)N2CCOCC2)cs1	NR1D1 modulator 30 (no result: NCF1 inh) | Rev-erbA confirm inactive
COc1ccc2sc(-c3ccc(S(C)(=O)=O)cc3)c(-c3ccc4c(c3)OCCO4)c2c1	none (no result: NCF1 inh, ZTA counter, EBNA-1 inhibitor)
CCSc1nnc(NC(=O)CSc2nc3c(cc2C#N)CCCC3)s1	NR1D1 modulator 34 | Rev-erbA confirm 19
COc1cc(/C=N/NC(=O)c2c(C)nc3ccc(Cl)cn23)cc(OC)c1OC	NR1D1 modulator 50 (no result: NCF1 inh, ZTA counter, EBNA-1 inhibitor) | Rev-erbA confirm 47 | RORg counter inactive
Cc1cccc(NC(=O)Nc2cnccn2)c1C	NR1D1 modulator 18 (no result: NCF1 inh) | Rev-erbA confirm inactive
CCOc1ccc(CNC(=O)Cn2c(=O)c3cccn3c3ccccc32)cc1	NR1D1 modulator 39 (no result: NCF1 inh) | Rev-erbA confirm 24
COc1ccc(OC)c(-c2cc(C(=O)Nc3cc(C)on3)no2)c1	NR1D1 modulator 21 | Rev-erbA confirm inactive
COc1ccc(-c2sc3cc4c(cc3c2-c2ccc3c(c2)OCCO3)OCO4)cc1	NR1D1 modulator 18 (no result: NCF1 inh, ZTA counter, EBNA-1 inhibitor) | Rev-erbA confirm inactive
COC(=O)c1cc(-c2ccc(-c3ccccc3)c(F)c2)c(=O)n2c1CCC2	none (no result: aDG glyco up, PG9 binder, NCF1 inh, ZTA counter, EBNA-1 inhibitor)
CC(=O)NN1C(=O)/C(=C\c2ccc(O)cc2)SC1=S	NR1D1 modulator 20 | Rev-erbA confirm 19
Cc1cc(C)c(C#N)c(SCC(=O)N2CCCCC2)n1	none
COc1ccc(NC(=O)c2cc3c(C)nn(-c4ccccc4)c3s2)cc1	none (no result: aDG glyco up, PG9 binder, NCF1 inh, ZTA counter, EBNA-1 inhibitor)
